In ChEMBL document CHEMBL1961873, “Compounds: GSK PKIS; Assays: Nanosyn kinase panel” (2012):
Several values for one entry are separate records, joined by “and”; a condition that tells them apart may be missing. Identical values can stand only once.

Legend:
[1] = target: T1, Muscle, skeletal receptor tyrosine-protein kinase (Homo sapiens) (UniProt O15146); settings: at 1 µM;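 note: reported value is the mean percent inhibition of MuSK kinase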
T1 sequence (whole entry): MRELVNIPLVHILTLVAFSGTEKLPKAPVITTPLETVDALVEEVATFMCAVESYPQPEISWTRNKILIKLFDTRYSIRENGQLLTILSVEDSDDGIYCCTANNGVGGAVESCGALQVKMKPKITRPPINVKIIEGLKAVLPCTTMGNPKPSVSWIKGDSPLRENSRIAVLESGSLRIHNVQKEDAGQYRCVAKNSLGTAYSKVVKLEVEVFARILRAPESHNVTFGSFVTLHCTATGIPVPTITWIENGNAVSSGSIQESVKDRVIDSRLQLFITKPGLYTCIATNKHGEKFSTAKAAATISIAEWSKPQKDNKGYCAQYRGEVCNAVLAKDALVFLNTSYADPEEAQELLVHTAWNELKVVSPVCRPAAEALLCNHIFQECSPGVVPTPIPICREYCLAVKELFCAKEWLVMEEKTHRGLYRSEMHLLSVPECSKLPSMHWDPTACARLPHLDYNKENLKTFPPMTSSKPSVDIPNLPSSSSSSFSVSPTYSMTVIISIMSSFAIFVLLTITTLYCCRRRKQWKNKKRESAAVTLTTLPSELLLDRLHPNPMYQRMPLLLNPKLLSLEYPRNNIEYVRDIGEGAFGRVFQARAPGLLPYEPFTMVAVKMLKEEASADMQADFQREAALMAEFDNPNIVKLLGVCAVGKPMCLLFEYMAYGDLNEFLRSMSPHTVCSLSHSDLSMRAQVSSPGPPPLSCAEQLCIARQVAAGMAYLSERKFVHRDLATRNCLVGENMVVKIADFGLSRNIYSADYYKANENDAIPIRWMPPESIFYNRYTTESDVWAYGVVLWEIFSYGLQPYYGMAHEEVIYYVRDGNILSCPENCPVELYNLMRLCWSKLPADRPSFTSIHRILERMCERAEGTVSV

[2] = target: Platelet-derived growth factor receptor alpha (Homo sapiens) (UniProt P16234); settings: at 0.1 µM
Chain of Platelet-derived growth factor receptor alpha (Homo sapiens) (P16234 whole entry): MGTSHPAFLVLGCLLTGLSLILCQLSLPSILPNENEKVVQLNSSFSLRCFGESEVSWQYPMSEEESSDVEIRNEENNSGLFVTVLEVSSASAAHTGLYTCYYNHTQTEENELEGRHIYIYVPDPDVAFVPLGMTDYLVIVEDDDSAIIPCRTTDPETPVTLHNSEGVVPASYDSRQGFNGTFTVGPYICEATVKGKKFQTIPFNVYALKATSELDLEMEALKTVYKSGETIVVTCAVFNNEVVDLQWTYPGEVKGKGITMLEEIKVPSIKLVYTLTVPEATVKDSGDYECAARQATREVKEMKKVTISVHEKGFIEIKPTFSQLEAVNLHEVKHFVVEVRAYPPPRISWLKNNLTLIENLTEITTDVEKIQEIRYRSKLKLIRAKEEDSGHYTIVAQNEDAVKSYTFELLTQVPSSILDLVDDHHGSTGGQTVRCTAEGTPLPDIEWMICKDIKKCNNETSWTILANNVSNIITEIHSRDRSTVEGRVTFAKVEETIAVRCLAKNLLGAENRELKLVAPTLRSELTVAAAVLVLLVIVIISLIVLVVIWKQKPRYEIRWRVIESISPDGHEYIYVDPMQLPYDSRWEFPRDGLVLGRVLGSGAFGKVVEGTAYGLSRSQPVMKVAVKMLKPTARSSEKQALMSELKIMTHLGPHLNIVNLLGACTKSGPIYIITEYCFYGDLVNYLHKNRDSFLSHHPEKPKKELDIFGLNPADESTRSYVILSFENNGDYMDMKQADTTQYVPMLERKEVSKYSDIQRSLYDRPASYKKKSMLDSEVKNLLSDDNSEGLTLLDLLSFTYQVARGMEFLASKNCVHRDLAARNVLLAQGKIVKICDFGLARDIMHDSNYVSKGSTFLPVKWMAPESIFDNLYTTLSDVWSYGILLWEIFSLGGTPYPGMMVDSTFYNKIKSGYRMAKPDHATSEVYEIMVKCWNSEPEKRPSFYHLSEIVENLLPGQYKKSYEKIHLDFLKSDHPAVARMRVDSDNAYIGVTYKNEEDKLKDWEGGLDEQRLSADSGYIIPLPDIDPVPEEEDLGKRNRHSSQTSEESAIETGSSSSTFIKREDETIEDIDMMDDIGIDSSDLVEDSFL

[3] = target: Platelet-derived growth factor receptor alpha (Homo sapiens) (UniProt P16234); settings: at 1 µM
[4] = system: Platelet-derived growth factor receptor alpha (Homo sapiens), P16234 [D842V]; settings: at 0.1 µM
Chain of Platelet-derived growth factor receptor alpha (Homo sapiens), P16234 [D842V] (P16234 whole entry D842V): as the sequence (P16234 whole entry) above, with D842V counted along it

[5] = system: Platelet-derived growth factor receptor alpha (Homo sapiens), P16234 [D842V]; settings: at 1 µM
[6] = system: Platelet-derived growth factor receptor alpha (Homo sapiens), P16234 [T674I]; settings: at 0.1 µM
Chain of Platelet-derived growth factor receptor alpha (Homo sapiens), P16234 [T674I] (P16234 whole entry T674I): as the sequence (P16234 whole entry) above, with T674I counted along it

[7] = system: Platelet-derived growth factor receptor alpha (Homo sapiens), P16234 [T674I]; settings: at 1 µM
[8] = system: Platelet-derived growth factor receptor alpha (Homo sapiens), P16234 [V561D]; settings: at 0.1 µM
Chain of Platelet-derived growth factor receptor alpha (Homo sapiens), P16234 [V561D] (P16234 whole entry V561D): as the sequence (P16234 whole entry) above, with V561D counted along it

[9] = system: Platelet-derived growth factor receptor alpha (Homo sapiens), P16234 [V561D]; settings: at 1 µM
[10] = target: Platelet-derived growth factor receptor beta (Homo sapiens) (UniProt P09619); settings: at 0.1 µM;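 note: reported value is the mean percent inhibition of the kinase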
Chain of Platelet-derived growth factor receptor beta (Homo sapiens) (P09619 whole entry): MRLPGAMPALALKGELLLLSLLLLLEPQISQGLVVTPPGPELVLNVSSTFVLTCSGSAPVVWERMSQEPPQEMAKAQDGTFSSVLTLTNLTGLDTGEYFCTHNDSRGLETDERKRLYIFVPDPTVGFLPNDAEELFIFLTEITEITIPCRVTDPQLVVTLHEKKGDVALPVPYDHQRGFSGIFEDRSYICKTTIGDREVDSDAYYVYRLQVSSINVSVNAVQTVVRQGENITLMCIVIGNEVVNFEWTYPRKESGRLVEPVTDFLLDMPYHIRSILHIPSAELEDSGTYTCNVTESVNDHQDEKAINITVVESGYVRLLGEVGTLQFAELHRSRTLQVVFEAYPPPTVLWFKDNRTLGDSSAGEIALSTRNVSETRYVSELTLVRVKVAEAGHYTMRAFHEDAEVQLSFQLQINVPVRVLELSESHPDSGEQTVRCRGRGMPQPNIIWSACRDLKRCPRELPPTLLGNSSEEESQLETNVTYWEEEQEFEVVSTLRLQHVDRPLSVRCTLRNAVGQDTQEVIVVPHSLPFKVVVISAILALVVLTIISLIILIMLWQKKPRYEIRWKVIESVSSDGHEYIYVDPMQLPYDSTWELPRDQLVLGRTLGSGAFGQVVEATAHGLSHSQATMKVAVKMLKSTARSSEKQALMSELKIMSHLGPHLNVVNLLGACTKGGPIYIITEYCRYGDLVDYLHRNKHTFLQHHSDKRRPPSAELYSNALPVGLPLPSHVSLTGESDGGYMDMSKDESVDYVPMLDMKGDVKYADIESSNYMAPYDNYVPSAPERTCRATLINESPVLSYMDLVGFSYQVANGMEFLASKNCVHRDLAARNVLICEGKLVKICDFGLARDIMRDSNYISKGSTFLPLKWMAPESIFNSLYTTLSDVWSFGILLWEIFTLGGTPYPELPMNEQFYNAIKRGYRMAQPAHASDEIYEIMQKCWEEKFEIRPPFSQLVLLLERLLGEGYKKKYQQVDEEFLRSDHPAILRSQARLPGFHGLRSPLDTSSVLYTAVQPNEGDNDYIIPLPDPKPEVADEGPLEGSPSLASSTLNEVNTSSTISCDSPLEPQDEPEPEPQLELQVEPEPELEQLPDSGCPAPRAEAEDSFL

Row | SMILES | inhibition [1] | inhibition [2] | inhibition [3] | inhibition [4] | inhibition [5] | inhibition [6] | inhibition [7] | inhibition [8] | inhibition [9] | inhibition [10]
1 | CN(C)CCNC(=O)Nc1ccc(N(C)c2ccnc(Nc3ccc(CS(C)(=O)=O)cc3)n2)cc1 | 10.1% | 19.4% | 54% | 9.49% | 36.1% | 9.77% | 42.5% | 39.2% | 67.4% | 28.4%
2 | COc1ccccc1-c1cc(/C=C2\C(=O)Nc3ncc(Br)cc32)cc(Br)c1O | 5.9% | 11.6% | 16.9% | 2.43% | 5.41% | 8.02% | 8.24% | 2.82% | 15.2% | 6.48%
3 | Fc1ccc(Nc2nccc(-c3c(-c4ccc(C(F)(F)F)cc4)nn4ncccc34)n2)cc1F | 2.81% | 8.86% | 7.72% |  | 4.26% | 4.35% | 6.66% | 3.46% | 2.39% | 2.15%
4 | CS(=O)(=O)Nc1ccc(-c2cc(-c3ccccc3)cc(C(N)=O)c2N)cc1 | 5.45% | 5.04% | 12.1% | -0.88% | 1.32% | 3.63% | 9.21% | 3.05% | 5.7% | 4%
5 | CN1CCC(C(=O)Nc2n[nH]c3nc(-c4ccc(O)cc4)c(Br)cc23)CC1 | 9.34% and 7.11% | 5.64% and 6.91% | 27.9% and 21.1% | 2.54% and 0.22% | 16.3% and 9.77% | 5.57% and 1.83% | 9.37% and 7.73% | 5.98% and 2.37% | 19.9% and 16.1% | 7.32% and 7.22%
6 | COc1cc(Nc2ncc(-c3ccccc3)o2)cc(OC)c1 | 4.72% | 17.5% | 54.3% | 4.08% | 12.3% | 19.5% | 76.4% | 38.5% | 64.3% | 20.5%
7 | COc1c(C(N)=O)cc(-c2ccc(Cl)cc2)cc1-c1ccc(S(N)(=O)=O)cc1 | 7.45% | 3.49% | 9.97% | 2.3% | 2.99% | 2.39% | 4.51% | 3.68% | 5.56% | 2.5%
8 | c1ccc(-c2n[nH]cc2-c2ccnc(-c3ccc(OCCn4ccnc4)cc3)c2)nc1 | 4.35% | 14.2% | 64.6% | 23.5% | 76.1% | 6.06% | 6.32% | 17.8% | 57% | 15.3%
9 | CCN1CCC(C(=O)Nc2n[nH]c3nnc(-c4cccc(F)c4F)cc23)CC1 | 4.59% | 0.87% | 3.69% | 1.64% | 2.59% | 2.94% | 7.18% | -0.48% | 0.89% | 3.08%
10 | CCCNc1cccc(-n2ncc3c(N/N=C/c4ccncc4)ncnc32)c1 | 49.9% | 29.4% | 78.4% | 16.3% | 71% | 11.7% | 38.2% | 15.3% | 68.4% | 27.1%
11 | COc1cccc(-n2ncc3c(N/N=C/c4ccc(C(=O)NCCN(C)C)cc4)ncnc32)c1 | 80.3% | 42.3% | 74.1% | 55.7% | 88.8% | 20.5% | 78.5% | 44% | 85.5% | 62.4%
12 | NS(=O)(=O)c1ccc(N/N=C2\C(=O)Nc3cccc(CCc4ccncc4)c32)cc1 | 24.2% | 33.5% | 60.7% | 16.9% | 58.5% | 6.75% | 34.6% | 26.3% | 72.3% | 29.6%
13 | Cc1cc(O)cc(C)c1/C=C/c1cncc(C(N)=O)c1 | 3.91% | 13% | 39.4% | 3.88% | 16.3% | 4.15% | 4.33% | 21% | 55.5% | 9.04%
14 | O=C(O[C@H]1CN[C@H](C#Cc2cc3ncnc(Nc4ccc(OCc5cccc(F)c5)c(Cl)c4)c3s2)C1)N1CCOCC1 | 2.35% | 7.9% | 14.3% | 2.95% | 4.82% | 8.66% | 9.57% | 8.32% | 3.92% | 1.59%
15 | NS(=O)(=O)c1cccc(N/C=C2\C(=O)Nc3ccccc32)c1 | 12.1% | 7.39% | 26.2% | 4.57% | 15.1% | 9.22% | 46.1% | 5.48% | 31.2% | 4.88%
16 | CCS(=O)(=O)c1ccc(OC)c(Nc2ncc(-c3cccc(C(C)=O)c3)o2)c1 | 4.06% | 23.2% | 68% | 20.1% | 72.8% | 7.08% | 8.46% | 22.1% | 68.2% | 53.7%

Row | SMILES | inhibition [1] | inhibition [2] | inhibition [3] | inhibition [4] | inhibition [5] | inhibition [6] | inhibition [7] | inhibition [8] | inhibition [9] | inhibition [10]
17 | CC1(C)CC(n2cnc(-c3ccc(F)cc3)c2-c2ccnc(N)n2)CC(C)(C)N1 | 5.42% | 3.29% | 5.34% | 1.19% | 0.18% | 2.4% | 4.71% | -0.6% | 3.08% | 5.64%
18 | COc1ccc(Nc2ncc(-c3ccccc3)o2)cc1OC | 19.2% | 25.9% | 68.6% | 5.83% | 28.4% | 42.2% | 94.4% | 48.8% | 77% | 25.5%
19 | FC(F)(F)CNc1nccc(-c2cnn3ncccc23)n1 | -2.34% | 0.78% | 10.1% |  | 4.9% | 1.52% | 4.54% | 0.59% | 2.85% | 2.11%
20 | Nc1nccc(-c2c(-c3ccc(F)cc3)ncn2C2CCNCC2)n1 | 4.78% and 1.25% | 1.26% and 2.55% | 32.6% and 7.91% | 3.48% and 2.03% | 9.35% and 6.11% | -2.56% and 3.91% | 1.13% and 1.39% | 4.62% and 3.92% | 19.5% and 6.51% | 3.91% and 1.3%
21 | O=C(O[C@H]1CN[C@H](C#Cc2cc3ncnc(Nc4ccc5c(cnn5Cc5ccccc5)c4)c3s2)C1)N1CCOCC1 | -0.19% | 2.17% | 8.81% | 2.71% | 3.09% | -0.12% | 2.78% | 2.22% | 2.22% | 2.18%
22 | c1cnn2ncc(-c3ccnc(NCCCN4CCOCC4)n3)c2c1 | 0.6% | 5.5% | 6.66% | 0.88% | 3.59% | 3.47% | 5.82% | 3.16% | 2.82% | 0.52%
23 | CS(=O)(=O)CCNCc1ccoc1-c1ccc2ncnc(Nc3ccc(OCc4ccccc4)cc3)c2c1 | 3.07% | 7.98% | 15.1% | -0.69% | 2.14% | 4.43% | 8.96% | 1.67% | 7.53% | 0.39%
24 | CNC(=O)c1cncc(/C=C/c2ccccc2C)c1 | 3.97% | 11.8% | 17.8% | 3.85% | 5.79% | 4.91% | 5.69% | 4.75% | 17% | 6.6%
25 | Cc1cc(O)cc(C)c1/C=C/c1cncc(C(=O)OC(C)(C)C)c1 | 3.99% | 9.43% | 42.6% | 5.23% | 14.7% | 4.63% | 5.73% | 14.4% | 51% | 9.17%
26 | CN1CCN(Cc2ccc(-c3cc4ncnc(Nc5ccc(OCc6cccc(F)c6)c(Cl)c5)c4s3)o2)CC1 | 1.12% and 8.01% | 6.77% and 7.26% | 16.9% and 23.4% | 3.07% and 3.74% | 6.44% and 9.07% | 4.32% and 7.13% | 13.9% and 20% | 5.61% and 3.37% | 13.1% and 11.5% | 2.48% and 3.36%
27 | COc1ccc(-c2nn3ncccc3c2-c2ccnc(Nc3ccc(F)c(F)c3)n2)cc1 | 3.15% | 14.7% | 17.7% |  | 8.96% | 10.3% | 11.2% | 7.34% | 11.3% | 9.04%
28 | Cc1c2ccc(N(C)c3ccnc(Nc4cccc(S(N)(=O)=O)c4)n3)cc2nn1C | 5.12% | 63.5% | 86.5% | 13.9% | 57.9% | 77% | 96.5% | 71.5% | 92.5% | 53.9%
29 | CCS(=O)(=O)c1ccc(OC)c(Nc2ncc(-c3cccc(F)c3)o2)c1 | 16.3% | 21.1% | 70.7% | 11.3% | 41.5% | 5.36% | 17.3% | 21.4% | 68.7% | 35.7%
30 | Nc1ncnc2occ(-c3ccc(NC(=O)Nc4cc(C(F)(F)F)ccc4F)cc3)c12 | 94.1% and 97.6% | 80.4% and 68.5% | 93.4% and 90.3% | 17% and 8.08% |  | 75.6% and 72.8% | 97.9% and 83% | 88.8% and 81.8% | 97.9% and 96.5% | 48.5% and 28.9%
31 | CS(=O)(=O)CCNCc1ccc(-c2ccc3ncnc(Nc4ccc(OCc5ccccc5)cc4)c3c2)o1 | 1.04% | 4.6% | 10.4% | 3.6% | 3.61% | 3.14% | 4.61% | 5.39% | 7.8% | 3%
